# Laboratory results: PubChem BioAssay (NCATS)
# Activity calls are given as the source filed them. The rule behind the calls is not given here.
# Tested on: HIV-1 nucleocapsid protein NCp7 (binding to TG oligonucleotide)
# Assay: HIV Nucleocapsid (AID 346);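 note: potency is for inhibitors that block NC binding and lower polarization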
# Conditions: HIV-1 NC / fluorescein-TGTGTGTG probe, fluorescence polarization
# Outline: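 Fluorescence polarization readout: labelled TG4xF oligo (10 nM) with 100 nM nucleocapsid protein, high-salt (250mM NaCl) Hepes pH 7.5 buffer containing zinc and fresh reducing agents. Compounds added by pin tool; incubation 1 hr, room temperature.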
# Potency is the fitted concentration of half-maximal effect.
row,Structure (SMILES),Potency
1,COc1ncc2nc(-c3cccs3)c(=O)n(CCc3ccccc3)c2n1,> 20 µM (inactive)
2,N#Cc1cccc(-c2nc(NCCN3CCOCC3)c3ccccc3n2)c1,> 20 µM (inactive)
3,O=C(c1cccc(F)c1)N1CCC2(CCN(Cc3ccccc3)CC2)CC1,> 20 µM (inactive)
4,COc1ccc(-c2nc3cnc(OC)nc3n(Cc3cccs3)c2=O)cc1,> 20 µM (inactive)
5,CCNc1ncc2nc(-c3cccs3)c(=O)n(-c3ccc(OC)cc3)c2n1,4.09 µM (active)
6,COc1ccccc1CNc1ncnc2ccc(-c3cccc(NS(C)(=O)=O)c3)cc12,> 20 µM (inactive)
7,Cn1c(=O)c(-c2ccc(Cl)cc2)nc2cnc(Oc3ccccc3)nc21,> 20 µM (inactive)
8,CCNc1ncc2nc(-c3cc(F)cc(F)c3)c(=O)n(CCC#N)c2n1,19.8 µM (inactive)
9,COc1cccc(-c2cncnc2-n2ccnc2)c1,> 20 µM (inactive)
10,COCCNc1nc(-c2ccc(C(=O)N(C)C)cc2)nc2ccccc12,> 20 µM (inactive)
11,c1ccc2c(Nc3ccncc3)nc(-c3ccoc3)nc2c1,> 20 µM (inactive)
12,CCNc1ncc2nc(-c3cc(F)cc(F)c3)c(=O)n(C3CC3)c2n1,> 20 µM (inactive)
13,Cc1cnc(CNc2cc(-c3cccnc3)ncn2)cn1,> 20 µM (inactive)
14,COCCn1c(=O)c(-c2ccc(OC)cc2)nc2cnc(Nc3cccc(OC)c3)nc21,8.97 µM (active)
15,CCNc1ncc2ncc(=O)n(CCOC)c2n1,> 20 µM (inactive)
16,O=C(c1cnccn1)N1CCC2(CC1)CCN(c1ccncc1)CC2,> 20 µM (inactive)
